Values joined by “and” are separate entries in the source; they are usually repeats but may differ in a detail not shown here. Equal values may be shown once. In all, about 5,500 compounds went through this assay and about 2,000 (36%) were called active. Another 18% or so got no clear call; they are omitted. Cut-off read from the data, not from the text of the source: active = normalized growth mostly below about 0.91 (no sharp cut-off); inconclusive = no clear call, values can overlap the other calls; inactive = mostly above about 0.92. The list shows a part of the results.
Assay: chemical genetic growth profiling, strain panel (AID 1159580);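 note: tested at 20 µM; growth read once vehicle control cultures reached saturation at 30 °C; 1 = growth at the plate median or of vehicle wells; lower values mean less growth of the strain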
Conditions: S. cerevisiae deletion strains, growth OD

Measured: normalized growth

O=C(O)c1cc2ccccc2c(Cc2c(O)c(C(=O)O)cc3ccccc23)c1O
active: locus YHR079C, strain IRE1, stronger effect = lower value 0.844
inactive: locus YAL021C, strain ccr4, stronger effect = lower value 0.967 | locus YAL026C, strain drs2, stronger effect = lower value 1.01 | locus YAL030W, strain snc1, stronger effect = lower value 0.994 | locus YBL061C, strain skt5, stronger effect = lower value 0.99 | locus YBR009C, strain hhf1, stronger effect = lower value 0.988 | locus YBR021W, strain FUR4, stronger effect = lower value 1.02 | locus YBR023C, strain chs3, stronger effect = lower value 0.996 | locus YBR171W, strain sec66, stronger effect = lower value 1 | locus YBR229C, strain ROT2, stronger effect = lower value 1.01 | locus YBR231C, strain swc5, stronger effect = lower value 0.977 | locus YBR279W, strain paf1, stronger effect = lower value 0.99 | locus YCL011C, strain gbp2, stronger effect = lower value 1 | locus YCL016C, strain dcc1, stronger effect = lower value 0.989 | locus YCL029C, strain bik1, stronger effect = lower value 1.01 | locus YCL061C, strain MRC1, stronger effect = lower value 1 | locus YCL069W, strain vba3, stronger effect = lower value 1 | locus YCR088W, strain abp1, stronger effect = lower value 1.01 | locus YDL005C, strain med2, stronger effect = lower value 1 | locus YDL035C, strain GPR1, stronger effect = lower value 1.01 | locus YDL040C, strain nat1, stronger effect = lower value 0.995 | locus YDL074C, strain BRE1, stronger effect = lower value 0.94 | locus YDL101C, strain DUN1, stronger effect = lower value 1 | locus YDL134C, strain PPH21, stronger effect = lower value 0.997 | locus YDL185W, strain tfp1, stronger effect = lower value 1.01 | locus YDL192W, strain arf1, stronger effect = lower value 1 | locus YDR001C, strain nth1, stronger effect = lower value 1.01 | locus YDR069C, strain doa4, stronger effect = lower value 0.989 | locus YDR101C, strain arx1, stronger effect = lower value 1.01 | locus YDR137W, strain rgp1, stronger effect = lower value 1.04 | locus YDR159W, strain sac3, stronger effect = lower value 0.97 | locus YDR162C, strain NBP2, stronger effect = lower value 0.985 | locus YDR195W, strain ref2 0.977 | locus YDR297W, strain sur2, stronger effect = lower value 0.995 | locus YDR318W, strain mcm21, stronger effect = lower value 0.988 | locus YDR334W, strain swr1, stronger effect = lower value 0.996 | locus YDR335W, strain msn5, stronger effect = lower value 1.01 | locus YDR388W, stronger effect = lower value 0.996 | locus YDR392W, strain spt3, stronger effect = lower value 0.911 | locus YDR502C, strain sam2, stronger effect = lower value 1 | locus YEL003W, strain gim4, stronger effect = lower value 1.02 | locus YEL037C, strain rad23, stronger effect = lower value 0.999 | locus YEL061C, strain CIN8 (second series), stronger effect = lower value 1 | locus YEL061C, strain CIN8, stronger effect = lower value 1.03 | locus YER015W, strain faa2, stronger effect = lower value 0.988 | locus YER016W, strain bim1, stronger effect = lower value 1 | locus YER110C, stronger effect = lower value 0.989 | locus YER111C, strain swi4, stronger effect = lower value 1.01 | locus YER155C, strain BEM2 (second series), stronger effect = lower value 0.962 | locus YER155C, strain BEM2, stronger effect = lower value 0.992 | locus YER167W, strain BCK2, stronger effect = lower value 1 | locus YFR010W, strain ubp6, stronger effect = lower value 1.01 | locus YGL078C, strain dbp3, stronger effect = lower value 1.01 | locus YGL086W, strain mad1, stronger effect = lower value 1 | locus YGL167C, strain pmr1, stronger effect = lower value 0.994 | locus YGL173C, strain kem1, stronger effect = lower value 0.997 | locus YGL227W, strain vid30, stronger effect = lower value 1 | locus YGL240W, strain doc1, stronger effect = lower value 0.96 | locus YGL248W, strain PDE1, stronger effect = lower value 0.998 | locus YGL253W, strain hxk2, stronger effect = lower value 1.01 | locus YGR078C, strain PAC10, stronger effect = lower value 0.996 | locus YGR135W, strain pre9, stronger effect = lower value 0.99 | locus YGR252W, strain gcn5, stronger effect = lower value 0.978 | locus YHR013C, strain ard1, stronger effect = lower value 0.966 | locus YHR027C, strain rpn1, stronger effect = lower value 1 | locus YHR030C, strain SLT2, stronger effect = lower value 1.01 and 0.859 | locus YHR079C, strain IRE1 (second series), stronger effect = lower value 0.992 | locus YHR094C, strain hxt1, stronger effect = lower value 0.999 | locus YHR129C, strain ARP1, stronger effect = lower value 0.995 | locus YHR142W, strain chs7, stronger effect = lower value 1.02 | locus YHR200W, strain rpn10, stronger effect = lower value 0.991 | locus YIL066C, strain RNR3, stronger effect = lower value 0.986 | locus YIL073C, strain SPO22, stronger effect = lower value 1.02 | locus YIL125W, strain kgd1, stronger effect = lower value 0.994 | locus YIR030C, strain dcg1, stronger effect = lower value 1 | locus YJL092W, strain hpr5, stronger effect = lower value 1.01 | locus YJL095W, strain BCK1 (second series), stronger effect = lower value 0.992 | locus YJL115W, strain asf1, stronger effect = lower value 1 | locus YJL129C, strain trk1, stronger effect = lower value 0.976 | locus YJL134W, strain LCB3, stronger effect = lower value 0.99 | locus YJL154C, strain vps35, stronger effect = lower value 1 | locus YJL164C, strain tpk1, stronger effect = lower value 0.99 | locus YJL166W, strain qcr8, stronger effect = lower value 0.992 | locus YJL168C, strain set2, stronger effect = lower value 0.977 | locus YJL187C, strain SWE1 (second series), stronger effect = lower value 1 | locus YJL187C, strain SWE1, stronger effect = lower value 1.02
0.99 (inactive) and 0.866 (active): locus YJL095W, strain BCK1, stronger effect = lower value

Reference: PubChem BioAssay AID1159580 (chemical genetic matrix, 2015)
